# Measurements taken from PubChem BioAssay (NCI).
# “And” between values parts separate entries of the source, which are not always exact repeats. Equal values may be shown once. About 83,000 compounds went through this panel and 20% of them were active in at least one assay; those are over-represented in the sample as a whole.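 Negative percent growth values reflect cell death: -40 means 40% of the cells present at the start died, and -100 means all died.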 Unmarked numbers belong to inactive results. The source made the active and inactive calls.
# Test system: HT29 colon
# Assay: NCI-60 one-dose screen, 48 h (100 = growth as untreated, 0 = no growth, -100 = all killed)
# Settings: 10 µM
# Method: Growth inhibition of the HT29 human tumor cell line is measured as a screen for anti-cancer activity. Cells are grown in 96 well plates and exposed to the test compound for 48 hours. Compounds are tested at a single concentration, which is 10^-5 M for most compounds. The reported endpoint is percent growth (GI% or GIPRCNT), where numbers from 0 - 100% represent growth inhibition, and numbers from -100% - 0 represent cell death. For example, a value of 40 represents 60% growth inhibition. A value of 0 means no net growth occurred over the course of the experiment. A value of -40 indicates 40% of cells at the beginning of the experiment died by the end of the experiment. A value of -100 means all cells are dead at the end of the experiment.
# NCI-60 Human Tumor Cell Lines Screen was performed using the standard one-dose NCI protocol, which is described in more detail at https://dtp.cancer.gov/discovery_development/nci-60/default.htm.
# Compounds with GIPRCNT values below 10 were considered active. Activity score was based on GIPRCNT using the following formula: […]
# Score is 0 for GIPRCNT values of 100 or above, 50 for GIPRCNT values of 0, and 100 for GIPRCNT values of -100.
row,SMILES,growth [%]
1,S=C(SSC(=S)N1CCCCC1)N1CCCCC1,104

# Same assay, conditions: 10 µM unless noted
row,SMILES,growth
1,COc1ccc(OC)c(/C=C/[N+](=O)[O-])c1,-29.5% (active)
2,CCC(=O)OC1CCn2c1nc1c2C(=O)C(C)=C(N2CC2)C1=O (stereo not given),7.71% (active)
3,C[C@H]1CCC/C=C/[C@@H]2C[C@H](O)C[C@H]2[C@H](O)/C=C/C(=O)O1,-53.5% (active)
4,CC(=O)O[C@H]1C[C@@H]2OC3C=C(C)CCC3(C)[C@@]1(C)[C@@]21CO1 (stereo not given in full),-32.2% (active) and -30.6% (active)
5,Oc1cccc2cccnc12,51.8% and 106%
6,CC[C@@]1(O)C(=O)OCc2c1cc1n(c2=O)Cc2cc3ccccc3nc2-1,-31.8% (active)
7,CCCCCCCCCCCC1CCCC(C)N1 (stereo not given),14.9%
8,COc1cccc2c1cc([N+](=O)[O-])c1c(C(=O)O)cc3c(c12)OCO3,0.29% (active) and -24.5% (active)
9,NCCc1ccc(OCc2ccccc2)c(OCc2ccccc2)c1,55%
10,CO[C@H](/C(C)=C/C=C/C(C)=C/c1coc(C)n1)[C@H](C)[C@H]1C[C@@H](O)[C@@]2(C)O[C@H]2/C=C/[C@@H](C)[C@@H]2C[C@@H](CC(=O)O2)C[C@H]2O[C@@H]2C(=O)O1,-23.2% (active)
11,CN1CCN(c2ccc([N+](=O)[O-])c3no[n+]([O-])c23)CC1,-51.8% (active)
12,CC1=C(CO)C2=C(C)C3(CC3)[C@@](C)(O)C(=O)C2=C1,-17.8% (active)
13,CC[C@@]1(O)C[C@H](OC2CC(N(C)C)C(OC3CC(O)C(OC4CCC(=O)C(C)O4)C(C)O3)C(C)O2)c2c(cc3c(c2O)C(=O)c2c(O)ccc(O)c2C3=O)[C@H]1C(=O)OC (stereo not given in full),-47.4% (active)
14,Cc1ccc(C(=O)OC(C(=O)O)C(OC(=O)c2ccc(C)cc2)C(=O)O)cc1 (stereo not given) (tested in a mixture with another compound),23%
15,Oc1cc[c]([Hg][Cl])cc1,100%
16,Cc1c(N)nc([C@H](CC(N)=O)NC[C@H](N)C(N)=O)nc1C(=O)N[C@H](C(=O)N[C@H](C)[C@@H](O)[C@H](C)C(=O)N[C@H](C(=O)NCCc1nc(-c2nc(C(=O)NCCC[S+](C)C)cs2)cs1)[C@@H](C)O)C(OC1OC(CO)C(O)C(O)C1OC1OC(CO)C(O)C(OC(N)=O)C1O)c1cnc[nH]1 (stereo not given in full),77.9% [2.5 µM]
17,COc1ccccc1/C=C(/C)[N+](=O)[O-],54.7% and 88.8%
18,Cc1cc(N=Nc2ccccc2C)ccc1N,103%
19,C[C@]12CC[C@H](O)CC1=CC[C@@H]1[C@@H]2CC[C@]2(C)C(=O)CC[C@@H]12,81.5%
20,CC[C@@]1(O)C[C@H](OC2CC(N(C)C)C(O)C(C)O2)c2c(O)c3c(c(O)c2[C@H]1OC1CC(N(C)C)C(O)C(C)O1)C(=O)c1cccc(O)c1C3=O (stereo not given in full),-39% (active)
21,O=C1c2ccccc2C(=O)C(Cl)C1Cl (stereo not given),96.8%
22,CCOC(=O)C(NC(=O)C(Cc1ccc(N(CCCl)CCCl)cc1)NC(C)=O)C(C)C (stereo not given),67.1%
23,COC1=C(C)C(=O)C2=C(C1=O)C(CO)N1C(C#N)C3CC4C(C1C2N1CCOC41)N3C (stereo not given),-47.7% (active)
24,COC1CC(CC2CCC(C)C(C(C)C(=O)O)O2)OC2(OC(C)(C3CCC(C)(C4OC(C5OC(O)(CO)C(C)CC5C)CC4C)O3)CC2C)C1C (stereo not given),-0.662% (active)
25,CC[n+]1c(-c2ccccc2)c2cc(N)ccc2c2ccc(N)cc21,9.77% (active)
26,CCC1(O)CC(OC2CC(N(C)C)C(OC3CC4OC5CC(=O)C(C)OC5OC4C(C)O3)C(C)O2)c2c(cc3c(c2O)C(=O)c2c(O)ccc(O)c2C3=O)C1C(=O)OC (stereo not given),-36.4% (active)
27,CC1=C2C(=O)[C@H]3[C@@H](CC=C4C[C@@H](O)CC[C@@]43C)[C@@H]2CC[C@]12O[C@@H]1C[C@H](C)CN[C@H]1[C@H]2C,82.6%
28,CC[C@](O)(C(=O)O)c1cc2n(c(=O)c1CO)Cc1cc3ccccc3nc1-2,-31.3% (active)

# Same assay, conditions: 100 µM
row,SMILES,growth
1,S=C(SSC(=S)N1CCCCC1)N1CCCCC1,-61.4% (active)
